Inconclusive results are not listed. A call without a number means that no potency is given here. Calls of active or inactive are those of the source. The call rests on the fitted dose curve; in most records, active means well fitted cell-killing curve with a large enough effect; inconclusive means small, poorly fitted or top-dose-only effect, or effect the other way; inactive means flat fitted curve, though single readings scatter.
Tested on: C33A
Experiment: Primary qHTS to identify gynecologic anti-cancer compounds using libraries of approved drugs and bioactive compounds (AID 1345084); further: nearly all actives have a fitted effect of over 55% in size
Settings: Gynecologic cancer cell panel viability, ATPlite luminescence, 48 h; series mostly up to 57.5 µM
Summary of the method: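 ATP-based viability (ATPlite), 1,000 cells/well, 16 h pre-incubation, 48 h compound at 37 C, 5% CO2, 15 min RT before read.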

Structure (SMILES) | Potency | activity change, negative = cytotoxicity
C[C@]12CCC[C@](C)(C(=O)O)C1CCC13C=C(CO)C(CCC12)C3 (some centres undefined) | inactive | –
O=C(c1ccc(C#Cc2cccc(F)c2)cn1)N1CC2CC2C1 (centres undefined) | inactive | –
C[C@H]1[C@H](C)CC[C@]2(C(=O)O)CC[C@]3(C)C(=CC[C@@H]4[C@@]5(C)C[C@@H](O)[C@H](O)[C@@](C)(CO)[C@@H]5CC[C@]43C)[C@H]12 | inactive | –
C/C=C/C=C/C(CC(=O)O)Nc1ccc(C=O)cc1 (centres undefined) | inactive | –
C[C@@H]1O[C@@H](O[C@H]2[C@H](OC(=O)[C@]34CCC(C)(C)C[C@H]3C3=CCC5[C@@]6(C)C[C@H](O)[C@H](O[C@@H]7O[C@H](CO)[C@@H](O[C@@H]8O[C@H](CO)[C@@H](O)[C@H](O)[C@H]8O)[C@H](O)[C@H]7O)[C@@](C)(CO)C6[C@H](O)C[C@@]5(C)[C@]3(C)C[C@H]4O)OC[C@H](O)[C@@H]2O)[C@H](O)[C@H](O)[C@H]1O[C@@H]1OC[C@@H](O)[C@H](O[C@@H]2OC[C@](O)(CO)[C@H]2O)[C@H]1O (some centres undefined) | – | 12.9% [at 6.55 µM] (inactive)
CC(C)(O)c1ccc2c(c1)C(=O)CC1[C@](C)(CO)CCC[C@]21C (some centres undefined) | inactive | –
CC(=O)C1CCC2(C)C3=C(CCC12C)C1(C)CCC(=O)C(C)(C)C1CC3 (centres undefined) | inactive | –
C[C@@H]1C/C=C/C=C\C=C\C=C\[C@H](O[C@@H]2O[C@H](C)[C@@H](O)[C@H](N)[C@@H]2O)C[C@@H]2O[C@](O)(C[C@@H](O)C[C@H]3O[C@@H]3/C=C/C(=O)O1)C[C@H](O)[C@H]2C(=O)O | inactive | –
COC(=O)C[C@@H]1C(C(=O)O)=CO[C@@H](O[C@@H]2O[C@H](CO)[C@@H](O)[C@H](O)[C@H]2O)/C1=C\COC(=O)/C=C\c1ccccc1 | inactive | –
CC1CCC2C(C(=O)O)=CC3C(O)C(C)(C)CC123 (centres undefined) | inactive | –
CC(C)(O)/C=C1/C(=O)C(C)(C)C(=O)C(C)(C)C1(O)O[C@@H]1O[C@H](COC(=O)c2cc(O)c(O)c(O)c2)[C@@H](O)[C@H](O)[C@H]1O (some centres undefined) | inactive | –
Cc1cc(O)c(C(C)C)cc1O[C@@H]1O[C@H](CO)[C@@H](O)[C@H](O)[C@H]1O | inactive | –
O=C1CC(c2ccc([N+](=O)[O-])cc2)=NN1c1ccccc1 | inactive | –
C=C1[C@H]2[C@H](O[C@@H]3O[C@H](COC(=O)/C=C/c4cc(OC)c(O)c(OC)c4)[C@@H](O)[C@H](O)[C@H]3O)OC=C(C(=O)O)[C@H]2C[C@@H]1O | inactive | –
C/C=C(\C)C(=O)OC[C@H]1O[C@H](O[C@H]2O[C@H](CO)[C@@H](OC(=O)/C(C)=C/C)[C@H](O)[C@H]2O[C@@H]2O[C@H](CO)[C@@H](O)[C@H](O)[C@H]2O)[C@H](O[C@@H]2O[C@H](CO)[C@@H](O)[C@H](O)[C@H]2O)[C@@H](O)[C@@H]1O | – | 3.37% [at 11.6 µM] (inactive)
CN1CC[C@@H](NC(=O)Nc2ccc(C#N)cc2)C[C@@H]1c1nc2ccccc2[nH]1 | inactive | –
O=C(O)c1cc(O[C@@H]2O[C@H](CO[C@@H]3OC[C@@H](O)[C@H](O)[C@H]3O)[C@@H](O)[C@H](O)[C@H]2O)c2ccccc2c1O | inactive | –
O=c1ccn(C2OC(CO)C(O)C2O)c(=O)[nH]1 (centres undefined) | inactive | –
Clc1ccc(CN[C@H]2CCN(c3ncc(Br)cn3)C2)c(Cl)c1 | inactive | –
C=C1C(=O)OC2/C=C(\C)CC/C=C(\C(=O)O)CC/C=C(\C)CCC12 (centres undefined) | inactive | –
C=CC1(C)C=C2C(=O)CC3C(C)(C)CCCC3(C(=O)O)C2(O)CC1 (centres undefined) | inactive | –
COc1c(C)c2c(c(O)c1C/C=C(\C)CC/C=C(\C)CCC(=O)O)C(=O)OC2 | inactive | –
CNC(=O)COC(=O)NCCC1CCN(c2cccc(C)n2)CC1 | inactive | –
Cc1nn(C)c(COc2ccc(N3CCN(S(=O)(=O)N(C)C)CC3)cc2)c1-c1cccc2c(CCCOc3cccc4ccccc34)c(C(=O)O)n(CCN3CCOCC3)c12 | inactive | –
CCCCS(=O)(=O)Nc1ncnc(OCCOc2ncc(Br)cn2)c1-c1ccc(Br)cc1 | inactive | –
C[C@H]1C[C@H]2[C@@H]3CCC4=CC(=O)C=C[C@]4(C)[C@@]3(F)[C@@H](O)C[C@]2(C)[C@@]1(O)C(=O)COP(=O)(O)O | inactive | –
CC(C)(O)c1ccc2c(c1)C(O)CC1C(C)(C(=O)O)CCCC21C (centres undefined) | inactive | –
COc1cc(CCc2ccccc2)c(C(=O)O)c2c1CC(C(C)(C)O)O2 (centres undefined) | inactive | –
CCCCCCc1cccc(NC(=O)[C@H](N)CCP(=O)(O)O)c1 | – | 10.1% [at 11.6 µM] (inactive)

Reference: PubChem BioAssay (NCATS)
